Source: PubChem BioAssay AID1159580 (chemical genetic matrix, 2015)
“And” between values parts separate entries of the source, which are not always exact repeats. Equal values may be shown once. Hit rate of the full screen: of about 5,500 compounds, about 2,000 (36%) were called active. Another 18% or so got no clear call; they are omitted. Rule as the data show it: active = normalized growth mostly below about 0.91 (no sharp cut-off); inconclusive = no clear call, values can overlap the other calls; inactive = mostly above about 0.92. The list shows a part of the results.

Experiment: chemical genetic growth profiling, strain panel (AID 1159580);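 also: tested at 20 µM; growth read once vehicle control cultures reached saturation at 30 °C; 1 = growth at the plate median or of vehicle wells; lower values mean less growth of the strain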
Conditions: growth OD

Measured: normalized growth

COc1cc(Cc2cnc(N)nc2N)cc(OC)c1OC
inactive: S. cerevisiae deletion strains, locus YJR075W, strain HOC1, active compounds read low 1.01 | S. cerevisiae deletion strains, locus YKL009W, strain mrt4, active compounds read low 1.04 | S. cerevisiae deletion strains, locus YKL068W, active compounds read low 0.986 | S. cerevisiae deletion strains, locus YKL085W, strain MDH1 (second series), active compounds read low 1.03 | S. cerevisiae deletion strains, locus YKL085W, strain MDH1, active compounds read low 1.03 | S. cerevisiae deletion strains, locus YKL160W, strain elf1, active compounds read low 1.01 | S. cerevisiae deletion strains, locus YKL190W, strain CNB1, active compounds read low 1.01 | S. cerevisiae deletion strains, locus YKR001C, strain vps1, active compounds read low 0.989 | S. cerevisiae deletion strains, locus YKR026C, strain gcn3, active compounds read low 1 | S. cerevisiae deletion strains, locus YKR091W, strain srl3, active compounds read low 1.01 | S. cerevisiae deletion strains, locus YLL001W, strain dnm1, active compounds read low 0.993 | S. cerevisiae deletion strains, locus YLL026W, active compounds read low 1.01 | S. cerevisiae deletion strains, locus YLL041C, strain sdh2, active compounds read low 1.01 | S. cerevisiae deletion strains, locus YLR027C, strain aat2, active compounds read low 1.01 | S. cerevisiae deletion strains, locus YLR039C, strain RIC1, active compounds read low 1.03 | S. cerevisiae deletion strains, locus YLR058C, strain SHM2, active compounds read low 1 | S. cerevisiae deletion strains, locus YLR102C, strain apc9, active compounds read low 0.994 | S. cerevisiae deletion strains, locus YLR113W, strain HOG1, active compounds read low 0.994 | S. cerevisiae deletion strains, locus YLR221C, strain rsa3, active compounds read low 0.998 | S. cerevisiae deletion strains, locus YLR258W, strain gsy2, active compounds read low 1.02 | S. cerevisiae deletion strains, locus YLR262C, strain YPT6 (second series), active compounds read low 1.01 | S. cerevisiae deletion strains, locus YLR262C, strain YPT6, active compounds read low 1.03 | S. cerevisiae deletion strains, locus YLR268W, strain sec22, active compounds read low 0.978 | S. cerevisiae deletion strains, locus YLR320W, strain mms22, active compounds read low 1.02 | S. cerevisiae deletion strains, locus YLR330W, strain CHS5, active compounds read low 1 | S. cerevisiae deletion strains, locus YLR342W, strain FKS1 (second series), active compounds read low 0.992 | S. cerevisiae deletion strains, locus YLR342W, strain FKS1, active compounds read low 1 | S. cerevisiae deletion strains, locus YLR357W, strain rsc2, active compounds read low 0.998 | S. cerevisiae deletion strains, locus YLR370C, strain arc18, active compounds read low 1.01 | S. cerevisiae deletion strains, locus YLR371W, strain rom2, active compounds read low 0.991 | S. cerevisiae deletion strains, locus YLR384C, strain iki3, active compounds read low 1.02 | S. cerevisiae deletion strains, locus YLR418C, strain cdc73, active compounds read low 0.961 | S. cerevisiae deletion strains, locus YML016C, strain PPZ1, active compounds read low 0.994 | S. cerevisiae deletion strains, locus YML032C, strain rad52, active compounds read low 0.981 | S. cerevisiae deletion strains, locus YML120C, strain ndi1, active compounds read low 1.02 | S. cerevisiae deletion strains, locus YML124C, strain tub3, active compounds read low 0.991 | S. cerevisiae deletion strains, locus YMR058W, strain fet3, active compounds read low 1 | S. cerevisiae deletion strains, locus YMR078C, strain ctf18, active compounds read low 0.987 | S. cerevisiae deletion strains, locus YMR125W, strain sto1, active compounds read low 1.04 | S. cerevisiae deletion strains, locus YMR129W, active compounds read low 1.01 | S. cerevisiae deletion strains, locus YMR205C, strain PFK2, active compounds read low 1.03 | S. cerevisiae deletion strains, locus YMR223W, strain ubp8, active compounds read low 1.01 | S. cerevisiae deletion strains, locus YMR231W, strain pep5, active compounds read low 1.02 | S. cerevisiae deletion strains, locus YMR263W, strain SAP30, active compounds read low 1 | S. cerevisiae deletion strains, locus YMR307W, strain GAS1, active compounds read low 1.03 and 1 | S. cerevisiae deletion strains, locus YNL067W, strain RPL9B, active compounds read low 1 | S. cerevisiae deletion strains, locus YNL071W, strain lat1, active compounds read low 1.01 | S. cerevisiae deletion strains, locus YNL128W, strain TEP1, active compounds read low 0.998 | S. cerevisiae deletion strains, locus YNL153C, strain GIM3, active compounds read low 0.991 | S. cerevisiae deletion strains, locus YNL175C, strain NOP13, active compounds read low 0.937 | S. cerevisiae deletion strains, locus YNL183C, strain NPR1, active compounds read low 0.934 | S. cerevisiae deletion strains, locus YNL197C, strain WHI3, active compounds read low 0.956 | S. cerevisiae deletion strains, locus YNL209W, strain ssb2, active compounds read low 1.01 | S. cerevisiae deletion strains, locus YNL224C, strain SQS1, active compounds read low 0.981 | S. cerevisiae deletion strains, locus YNL233W, strain BNI4, active compounds read low 1.01 | S. cerevisiae deletion strains, locus YNL248C, strain rpa49, active compounds read low 1.02 | S. cerevisiae deletion strains, locus YNL250W, strain rad50, active compounds read low 0.988 | S. cerevisiae deletion strains, locus YNL271C, strain bni1, active compounds read low 0.985 | S. cerevisiae deletion strains, locus YNL298W, strain CLA4, active compounds read low 0.985 | S. cerevisiae deletion strains, locus YNL307C, strain MCK1, active compounds read low 0.994 | S. cerevisiae deletion strains, locus YNL322C, strain KRE1 (second series), active compounds read low 1.03 | S. cerevisiae deletion strains, locus YNL322C, strain KRE1, active compounds read low 1 and 0.976 | S. cerevisiae deletion strains, locus YNR049C, strain mso1, active compounds read low 1.01 | S. cerevisiae deletion strains, locus YNR052C, strain pop2, active compounds read low 0.986 | S. cerevisiae deletion strains, locus YOL006C, strain TOP1, active compounds read low 0.954 | S. cerevisiae deletion strains, locus YOL012C, strain htz1 0.78 | S. cerevisiae deletion strains, locus YOL147C, strain pex11, active compounds read low 0.996 | S. cerevisiae deletion strains, locus YOR001W, strain rrp6, active compounds read low 1.01 | S. cerevisiae deletion strains, locus YOR061W, strain CKA2, active compounds read low 1 | S. cerevisiae deletion strains, locus YOR069W, strain VPS5, active compounds read low 0.993 | S. cerevisiae deletion strains, locus YOR070C, strain gyp1, active compounds read low 1.01 | S. cerevisiae deletion strains, locus YOR080W, strain dia2, active compounds read low 1.03 | S. cerevisiae deletion strains, locus YOR083W, strain WHI5 (second series), active compounds read low 0.975 | S. cerevisiae deletion strains, locus YOR083W, strain WHI5, active compounds read low 0.999 | S. cerevisiae deletion strains, locus YOR106W, strain vam3, active compounds read low 1.01 | S. cerevisiae deletion strains, locus YOR136W, strain idh2, active compounds read low 0.992 | S. cerevisiae deletion strains, locus YOR144C, strain elg1, active compounds read low 0.989 | S. cerevisiae deletion strains, locus YOR184W, strain ser1, active compounds read low 0.991 | S. cerevisiae deletion strains, locus YOR231W, strain MKK1, active compounds read low 0.993 | S. cerevisiae deletion strains, locus YOR265W, strain rbl2, active compounds read low 1.01 | S. cerevisiae deletion strains, locus YOR270C, strain vph1, active compounds read low 1 | S. cerevisiae deletion strains, locus YOR290C, strain snf2, active compounds read low 1.03 | S. cerevisiae deletion strains, locus YOR316C, strain cot1, active compounds read low 0.994 | S. cerevisiae deletion strains, locus YPL051W, strain arl3, active compounds read low 1 | S. cerevisiae deletion strains, locus YPL055C, strain LGE1, active compounds read low 1.05 and 1.01 | S. cerevisiae deletion strains, locus YPL078C, strain atp4, active compounds read low 1.01 | S. cerevisiae deletion strains, locus YPL106C, strain sse1, active compounds read low 1.04 | S. cerevisiae deletion strains, locus YPL240C, strain hsp82, active compounds read low 1.01 | S. cerevisiae deletion strains, locus YPL241C, strain CIN2, active compounds read low 1 | S. cerevisiae deletion strains, locus YPL256C, strain CLN2, active compounds read low 0.982 | S. cerevisiae deletion strains, locus YPR119W, strain clb2, active compounds read low 0.986 | S. cerevisiae deletion strains, locus YPR141C, strain kar3, active compounds read low 0.987 | S. cerevisiae deletion strains, locus YPR163C, strain tif3, active compounds read low 0.988 | S. cerevisiae deletion strains, locus YPR167C, strain met16, active compounds read low 0.985 | S. cerevisiae deletion strains, strain wtn01, active compounds read low 0.977 | S. cerevisiae strains, strain wild type, active compounds read low 1.01
